In PubChem BioAssay:
Activity calls are given as the source filed them.

How the values were obtained:
[1] = compound effects on lung adenocarcinoma cell viability – A549, calcein-AM fluorescence, 48 h, basal, profiling panel (AID 1162); conditions: higher = more signal
[2] = compound effects on differentiated 3T3-L1 adipocyte viability – cell-based, 3T3-L1 adipocytes, calcein-AM fluorescence, 48 h, basal, profiling panel (AID 1163); conditions: 3T3-L1 adipocytes viability, higher = more signal
[3] = compound effects on hepatocellular carcinoma cell viability – HepG2, calcein-AM fluorescence, 48 h, basal, profiling panel (AID 1164); conditions: higher = more signal
[4] = compound effects on multiple myeloma cell viability – MM1S, calcein-AM fluorescence, 48 h, basal, profiling panel (AID 1165); conditions: higher = more signal
[5] = calcein-AM signal in unstimulated myeloma cells – cell-based, calcein-AM fluorescence, 48 h, PK04 Diversity Set, profiling panel (AID 1166); conditions: RPMI8226 myeloma viability, higher = more signal;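 note: cells grown under basal conditions without added stimulus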
[6] = JC-1 mitochondrial signal, unstimulated HepG2 cells – cell-based, JC-1 fluorescence, 24 h, 100 nL compound, profiling panel (AID 1167); conditions: HepG2 mitochondrial potential, higher = more signal
[7] = JC-1 mitochondrial signal, unstimulated adipocytes – cell-based, JC-1 fluorescence, 3T3-L1 adipocytes, 24 h, 100 nL compound, profiling panel (AID 1168); conditions: JC-1 mitochondrial fluorescence, higher = more signal, called active from +8 up or from −8 down
[8] = JC-1 mitochondrial signal, unstimulated myeloma cells – cell-based, JC-1 fluorescence, RPMI8226, 24 h, 100 nL compound, profiling panel (AID 1169); conditions: JC-1 mitochondrial potential fluorescence, higher = more signal
[9] = JC-1 mitochondrial signal, unstimulated MM1S myeloma – cell-based, JC-1 fluorescence, 24 h, 100 nL compound, profiling panel (AID 1170); conditions: MM1S mitochondrial potential, higher = more signal
[10] = resazurin metabolic signal in A549 cells – cell-based, resazurin fluorescence, 24 h, PK04 Diversity Set, profiling panel (AID 1171); conditions: A549 viability, higher = more signal, called active from +8 up or from −8 down
Note: test concentration not given here.

| Compound | z-score [1] | z-score [2] | z-score [3] | z-score [4] | z-score [5] | z-score [6] | z-score [7] | z-score [8] | z-score [9] | z-score [10] |
| --- | --- | --- | --- | --- | --- | --- | --- | --- | --- | --- |
| NC(=O)NCC#Cc1ccc2c(c1)[C@]1(C(=O)N2)[C@H](C(N)=O)[C@H]2C(=O)O[C@H](c3ccccc3)[C@H](c3ccccc3)N2[C@@H]1c1ccc(O)cc1 | -0.851 | -0.842 | -0.848 | 0.201 | 0.375 | -1.73 | -0.344 (inactive) | -0.758 | -0.094 | 0.808 (inactive) |
| CCN(CC)c1ccc(N2CC=CC34O[C@@H]5C=CCCOC(=O)C5[C@H]3C(=O)N(CCCCCCO)[C@@H]4C2=O)cc1 (stereo not given in full) | 0.75 | 1.45 | 0.239 | 1.97 | 0.401 | 0.432 | -0.641 (inactive) | -0.197 | -0.585 | 1.02 (inactive) |
| C=CCC(OC(C)=O)[C@@H]1[C@@H](N(Cc2cc3ccccc3o2)C(=O)c2cccc3ccccc23)c2cc(OCCCO)ccc2N1C(=O)c1ccc(-c2ccccc2)cc1 (stereo not given in full) | 0.067 | 0.509 | 0.168 | 0.612 | -2.25 | 3.47 | 0.0822 (inactive) | -0.448 | 0.955 | -0.808 (inactive) |
| COC(=O)[C@H](Cc1ccccc1)N1CC2=C[C@@H](C3CC3)n3c(=O)n(C)c(=O)n3[C@H]2[C@@H]1[C@@H](O)Cc1ccccc1 | 1.97 | -0.375 | 0.888 | 0.378 | -0.473 | 1.49 | -1.06 (inactive) | 0.223 | -0.804 | 0.138 (inactive) |
| [N-]=[N+]=NCc1ccccc1[C@@H]1OC(c2ccc(OCCCO)cc2)=N[C@]1(Cc1ccccc1)C(=O)NCC(O)CO (stereo not given in full) | 0.939 | -1.16 | 0.78 | -1.07 | -0.596 | -0.474 | -0.672 (inactive) | -0.596 | -0.471 | 0.424 (inactive) |
| O=C1c2ccccc2[C@](Cc2ccccc2I)(C(=O)NCCN2CCOCC2)[C@H](c2ccc(CO)cc2)N1C1CCCCC1 | 0.668 | 0.195 | 1.52 | -0.196 | -1.22 | 1.36 | -1.01 (inactive) | -0.385 | -0.96 | -0.112 (inactive) |
| CO[C@H]1O[C@H](CO)[C@@H](OC(=O)Nc2cccc(F)c2)[C@H](OC(=O)Nc2ccccc2)[C@@H]1OC(=O)Nc1ccccc1 | -1.61 | 0.18 | -2.08 | -3.43 | -4.24 | -0.702 | -1.66 (inactive) | -1.22 | -1.07 | -3.16 (inactive) |
| C[C@H]1C2[C@H](Cc3ccccc3)NC(=O)[C@]23C(=O)N[C@H](Cc2ccccc2)C(=O)N2CCC[C@H]2C(=O)NC/C=C\C/C=C/C3[C@@H]2O[C@]12C (stereo not given in full) | 1.4 | 0.993 | 0.445 | 0.0625 | -0.0608 | 0.725 | 0.736 (inactive) | -0.243 | -0.634 | 0.559 (inactive) |
| CC1(C)C2C=C(C(O)C3C=CC4C(=O)NC(=O)C4N3Nc3ccc(Cl)cc3Cl)C[C@@H]1C2 (stereo not given in full) | -2.48 | -0.88 | -1.8 | -3.73 | -4.1 | -4.27 | -0.803 (inactive) | -1.14 | -1.04 | -1.85 (inactive) |
| COCCOC(=O)N1C(=O)[C@@]2(c3cc(C#CCCO)ccc31)[C@H](C(N)=O)[C@H]1C(=O)O[C@H](c3ccccc3)[C@H](c3ccccc3)N1[C@@H]2c1ccc(O)cc1 | -0.272 | 0.24 | -0.05 | 0.0119 | -1.2 | -0.537 | -0.142 (inactive) | -0.105 | 0.0477 | -0.3 (inactive) |
| CN1C(=O)C2C=CC(C(O)c3ccco3)N(Nc3ccccc3)C2C1=O (stereo not given) | -0.835 | -1.12 | -0.315 | -1.34 | -0.137 | -1.67 | -0.783 (inactive) | 0.819 | -0.101 | -0.579 (inactive) |
| CC(C)NC(=O)[C@@]1(c2ccc([N+](=O)[O-])cc2)CC(=O)N(C2CCCCC2)[C@@H]1c1ccc(CO)cc1I | 1.92 | 1 | 0.243 | -2.24 | -2.58 | 1.29 | 0.484 (inactive) | -0.169 | 0.521 | 0.465 (inactive) |
| O=C1C2C=CC(C(O)c3cc(C(F)(F)F)cc(C(F)(F)F)c3)N(n3cnnc3)C2C(=O)N1Cc1ccccc1 (stereo not given) | -0.416 | 0.649 | -0.167 | 0.0347 | -1.41 | -0.605 | -1.62 (inactive) | 0.11 | 0.914 | -0.226 (inactive) |
| CCCCCCc1nc(-c2ccc(OC)nc2)cc2c1[Si](C(C)C)(C(C)C)O[C@H]2c1ccccc1 | -0.33 | -0.261 | -1.1 | -0.26 | -1.12 | -1.14 | -1.3 (inactive) | -0.198 | -0.281 | 0.98 (inactive) |
| C=C(CCCC)/C(=C/C[C@@H](OC(=O)c1ccncc1)c1ccc(OCCO)cc1)c1cc(C(=O)OC)ccc1OC | 0.941 | -0.18 | 1.86 | -0.61 | -0.385 | 2.46 | -0.451 (inactive) | -0.728 | -0.969 | 0.998 (inactive) |
